Measurements as given in PubChem BioAssay (NCI).
About 83,000 compounds went through this panel and 20% of them were active in at least one assay; those are over-represented in the sample as a whole.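 96-well plates, one dose, 48 hours. Percent growth reported; active if below 10.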 Values without a mark were called inactive. Active and inactive are the calls of the source.

system: SK-MEL-28 melanoma; assay: NCI-60 one-dose screen, 48 h (100 = growth as untreated, 0 = no growth, -100 = all killed); conditions: 10 µM

Going from `COc1cc(-c2nn3c(/C=C4/C(=O)Nc5ccccc54)c(-c4ccc(C)cc4)nc3s2)cc(OC)c1OC` to `COc1cc(-c2cc(/C=C/C(=O)c3ccc(Cl)c(Cl)c3)[nH]n2)cc(OC)c1OC`, the growth rises from 29.1% to 96.1%.

First: CCCCC/C=C/C(=O)CCc1ccc(O)c(OC)c1
Second: CCCCCC(=O)c1ccc(OCCCN2CCN(C(=O)OCC)CC2)cc1
The growth of the first is lower: 95.8% for the first, 98.3% for the second.

First: Cc1c(Cl)cccc1NC(=O)c1sc2nc3c(cc2c1N)C(=O)CCC3
Second: COc1ccc(OC)c(NC(=O)c2sc3nc4c(cc3c2N)C(=O)CCC4)c1
The growth of the first is lower: 43.7% for the first, 83.7% for the second.

Going from `CSc1cc(SC)ncn1` to `Cc1ccc(C(=O)Nc2cccc(F)c2)cc1NC(=O)C1(c2ncnc3[nH]ccc23)CC1`, the growth falls from 102% to 83.3%.

Going from `O=C(Nc1ccc(CN2CCc3nc4cc(O)c(O)cc4cc32)cc1)c1ccc(Cl)c(Cl)c1` to `O=C(Nc1ccc(Cl)c(Cl)c1)Nc1c(Oc2ccc(Cl)c(Cl)c2)ccc(Cl)c1S(=O)(=O)O`, the growth falls from 96.8% to 54.8%.

Compared with `O=C1NC(=O)N(Cc2ccccc2)CC1Br` (stereo not drawn), `O=C(Nc1cccc(Br)c1)c1cc(=O)[nH]c2ccccc12` is higher in growth: 97.7% for the first, 107% for the second.

Going from `O=C(Nc1ccncc1)C(=O)c1cn(S(=O)(=O)c2cccc(Cl)c2)c2ccccc12` to `C#Cc1ccc(-n2c(/C=C/c3ccc4ccccc4c3)nc3ncccc3c2=O)cc1`, the growth falls from 86.5% to 58.8%.

Going from `Cc1cc(N(CCCNc2ccnc3cc(Cl)ccc23)Cc2cccs2)nc(Cl)n1` to `N=C(N)c1ccc(-c2ccc(-c3cccs3)o2)cc1`, the growth falls from 81.5% to 47.6%.

Compared with `Nc1nc(N)c2c(ccc3nccc32)[nH]1`, `Nc1nc(N)c(NC(=O)CNc2ccc(C(=O)O)cc2)c(N)n1` is higher in growth: 83.4% for the first, 97.9% for the second.

First: CCCC(F)C(=O)O (stereo not drawn)
Second: O=C(O)CC(Cl)C(Cl)CC(=O)O (stereo not drawn)
The growth of the first is higher: 111% for the first, 107% for the second.

First: Cn1c(N)c(N=Nc2ccc(S(=O)(=O)Nc3nccs3)cc2)c(=O)n(C)c1=O
Second: COc1ccc2c(c1)O/C(=C\c1ccc([N+](=O)[O-])o1)C2=O
The growth of the first is higher: 112% for the first, 41.9% for the second.

First: Nc1ccccc1NC(=O)CCCCC(=O)Nc1ccc2c(c1)/C(=C/c1ccc[nH]1)C(=O)N2
Second: CCN(CC)CCNC(=O)c1ccc(NC(C)=O)cc1
The growth of the first is lower: 86.1% for the first, 118% for the second.

Compared with `COc1cc(/C=C2\CCCC3=C2N=C2SC=NN2C3c2cc(OC)c(OC)c(OC)c2)cc(OC)c1OC` (stereo not drawn), `COc1cc(C)ccc1C(=O)c1ccc(C)cc1OC` is higher in growth: 42.5% for the first, 58.5% for the second.

Compared with `CCC(=O)N1C/C(=C/c2ccc(OC)cc2)C(=O)/C(=C/c2ccc(OC)cc2)C1`, `O=C(CC(C(=O)c1ccccc1)N1CCOCC1)c1ccccc1` (stereo not drawn) is higher in growth: 19.2% for the first, 92.2% for the second.

Compared with `O=C(c1ccc(Cl)cc1Cl)N1CCOCC1`, `CCCCCCCCCCCCCCCCN(C(C)c1ccccc1)S(=O)(=O)c1ccc(OC)c(N)c1` (stereo not drawn) is lower in growth: 110% for the first, 109% for the second.

With `COc1ccc(-c2cc(/C=C/C(=O)c3cc(OC)c(OC)c(OC)c3)[nH]n2)cc1OC` the growth was -66.8% (active).
For `CCOC(=O)C(=Cc1ccc(Br)cc1)C(=O)OCC`, the growth was -74.5% (active).
With `COc1cc(-c2cc(/C=C3\C(=O)Nc4ccc(Cl)cc43)[nH]n2)cc(OC)c1OC` the growth was -1.56% (active).
In the case of `CC(C)(C)NC/C(=C\c1ccccc1)C(=O)c1ccccc1`, the growth is reported as -29.2% (active).
`COc1cc(-c2cc(/C=C/C(=O)c3ccc(N)cc3)[nH]n2)cc(OC)c1OC` was tested, and the growth was 6.59% (active).
In the case of `COc1ccc(/C=C2/CN(CCC#N)C/C(=C\c3ccc(OC)cc3)C2=O)cc1`, the growth is reported as 6.16% (active).
In the case of `COc1cc(Cl)cc(-c2nn(-c3cccc(NC(=O)Nc4cc(C(F)(F)F)cc(C(F)(F)F)c4)c3)cc2-c2ccncc2)c1`, the growth is reported as 6.55% (active).
In the case of `COc1cc(C(=O)/C=C/c2cc(-c3cc(OC)c(OC)c(OC)c3)n[nH]2)cc(OC)c1OC`, the growth is reported as -59.5% (active).
`CC(=O)N1C/C(=C/c2ccc(Cl)cc2)C(=O)/C(=C/c2ccc(Cl)cc2)C1` was tested, and the growth was -54.2% (active).

system: SK-MEL-2 melanoma; assay: as above; conditions: 10 µM

Going from `COc1cc(-c2nn3c(/C=C4/C(=O)Nc5ccccc54)c(-c4ccc(C)cc4)nc3s2)cc(OC)c1OC` to `COc1cc(-c2cc(/C=C/C(=O)c3ccc(N)cc3)[nH]n2)cc(OC)c1OC`, the growth falls from 65.9% to 28.6%.

Going from `CCCCC/C=C/C(=O)CCc1ccc(O)c(OC)c1` to `CCCCCC(=O)c1ccc(OCCCN2CCN(C(=O)OCC)CC2)cc1`, the growth falls from 121% to 85.5%.

First: Cc1c(Cl)cccc1NC(=O)c1sc2nc3c(cc2c1N)C(=O)CCC3
Second: COc1ccc(OC)c(NC(=O)c2sc3nc4c(cc3c2N)C(=O)CCC4)c1
The growth of the first is lower: 18% for the first, 94.1% for the second.

First: CSc1cc(SC)ncn1
Second: Cc1ccc(C(=O)Nc2cccc(F)c2)cc1NC(=O)C1(c2ncnc3[nH]ccc23)CC1
The growth of the first is higher: 100% for the first, 14.5% for the second.

Going from `O=C(Nc1ccc(CN2CCc3nc4cc(O)c(O)cc4cc32)cc1)c1ccc(Cl)c(Cl)c1` to `COc1cc(-c2cc(/C=C/C(=O)c3ccc(Cl)c(Cl)c3)[nH]n2)cc(OC)c1OC`, the growth falls from 105% to 86.7%.

First: COc1ccc(-c2cc(/C=C/C(=O)c3cc(OC)c(OC)c(OC)c3)[nH]n2)cc1OC
Second: COc1cc(/C=C2\CCCC3=C2N=C2SC=NN2C3c2cc(OC)c(OC)c(OC)c2)cc(OC)c1OC (stereo not drawn)
The growth of the first is lower: 69.9% for the first, 89.3% for the second.

Compared with `O=C1NC(=O)N(Cc2ccccc2)CC1Br` (stereo not drawn), `O=C(Nc1cccc(Br)c1)c1cc(=O)[nH]c2ccccc12` is lower in growth: 70.4% for the first, 56.6% for the second.

First: O=C(Nc1ccncc1)C(=O)c1cn(S(=O)(=O)c2cccc(Cl)c2)c2ccccc12
Second: Nc1ccccc1NC(=O)CCCCC(=O)Nc1ccc2c(c1)/C(=C/c1ccc[nH]1)C(=O)N2
The growth of the first is higher: 57.7% for the first, 46.2% for the second.

First: Cc1cc(N(CCCNc2ccnc3cc(Cl)ccc23)Cc2cccs2)nc(Cl)n1
Second: Nc1nc(N)c(NC(=O)CNc2ccc(C(=O)O)cc2)c(N)n1
The growth of the first is lower: 64.7% for the first, 102% for the second.

First: Nc1nc(N)c2c(ccc3nccc32)[nH]1
Second: Cn1c(N)c(N=Nc2ccc(S(=O)(=O)Nc3nccs3)cc2)c(=O)n(C)c1=O
The growth of the first is lower: 57.6% for the first, 92.4% for the second.

`CCCC(F)C(=O)O` (stereo not drawn) and `O=C(O)CC(Cl)C(Cl)CC(=O)O` (stereo not drawn) are the same in growth: 107% for the first, 107% for the second.

Compared with `COc1ccc(/C=C2/CN(CCC#N)C/C(=C\c3ccc(OC)cc3)C2=O)cc1`, `CCC(=O)N1C/C(=C/c2ccc(OC)cc2)C(=O)/C(=C/c2ccc(OC)cc2)C1` is higher in growth: 57.3% for the first, 82.3% for the second.

Compared with `O=C(c1ccc(Cl)cc1Cl)N1CCOCC1`, `O=C(CC(C(=O)c1ccccc1)N1CCOCC1)c1ccccc1` (stereo not drawn) is higher in growth: 96.5% for the first, 102% for the second.

First: CCCCCCCCCCCCCCCCN(C(C)c1ccccc1)S(=O)(=O)c1ccc(OC)c(N)c1 (stereo not drawn)
Second: COc1cc(C)ccc1C(=O)c1ccc(C)cc1OC
The growth of the first is higher: 120% for the first, 17.2% for the second.

Work on `CCN(CC)CCNC(=O)c1ccc(NC(C)=O)cc1` yielded a growth of 115%.

In the case of `CCOC(=O)C(=Cc1ccc(Br)cc1)C(=O)OCC`, the growth is reported as -61.5% (active).
For `COc1cc(-c2cc(/C=C3\C(=O)Nc4ccc(Cl)cc43)[nH]n2)cc(OC)c1OC`, the growth was -19.1% (active).
In the case of `CC(C)(C)NC/C(=C\c1ccccc1)C(=O)c1ccccc1`, the growth is reported as -64.3% (active).
In the case of `O=C(Nc1ccc(Cl)c(Cl)c1)Nc1c(Oc2ccc(Cl)c(Cl)c2)ccc(Cl)c1S(=O)(=O)O`, the growth is reported as -1.82% (active).
For `COc1ccc2c(c1)O/C(=C\c1ccc([N+](=O)[O-])o1)C2=O`, the growth was -39.4% (active).
With `COc1cc(Cl)cc(-c2nn(-c3cccc(NC(=O)Nc4cc(C(F)(F)F)cc(C(F)(F)F)c4)c3)cc2-c2ccncc2)c1` the growth was -38.1% (active).
For `C#Cc1ccc(-n2c(/C=C/c3ccc4ccccc4c3)nc3ncccc3c2=O)cc1`, the growth was -33.2% (active).
In the case of `COc1cc(C(=O)/C=C/c2cc(-c3cc(OC)c(OC)c(OC)c3)n[nH]2)cc(OC)c1OC`, the growth is reported as 4.38% (active).
`N=C(N)c1ccc(-c2ccc(-c3cccs3)o2)cc1` was tested, and the growth was -7.14% (active).
With `CC(=O)N1C/C(=C/c2ccc(Cl)cc2)C(=O)/C(=C/c2ccc(Cl)cc2)C1` the growth was -0.636% (active).
